High-throughput results from PubChem BioAssay.
An excerpt weighted towards active compounds, which were near 1% of everything screened.
HSV augment = increases HSV replication in cells; HSV replication augmentation in cells, fold increase; maximum fold increase; AID 1956; 220,000 tested, 0.005% active; in the data active means maximum fold increase above about 1.5; inconclusive means no clear call, values can overlap the other calls; tested in PC3 cells
GC-B act = GC-B (human) receptor activation | P20594 | HEK293-GC-B cells, CNP EC30, cGMP TR-FRET; 0% at EC30 CNP, 100% saturating CNP | activation, % at 10 µM | 370,000 tested, 0.11% active | AID 1920062;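 active means activation at 10 µM reaching about 35% in either raw or pattern-adjusted values, limit read from the data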
GC-A act = GC-A (human) enzyme activation. P16066. HEK293 GC-A cells, cGMP TR-FRET, EC30 ANP; 0% at EC30 ANP, 100% saturating ANP. activation, % at 10 µM. 370,000 tested, 0.14% active. AID 1671463; in the data active means activation above about 40%
Efflux pump inh = antifungal efflux pump inhibition, Nile Red retention. inhibition, % at 10 µM. S. cerevisiae Candida pump triplex. 330,000 tested, 0.44% active;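 active means plate passing quality check with inhibition over a set limit, or well fluorescence over plate mean plus 4 SD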;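 further: Nile Red retained in pooled yeast measured as flow cytometry median fluorescence; 0% = buffer negative control and 100% = Enniatin B positive control; higher means more Nile Red kept so more efflux inhibition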
Bfl-1 A1 inh = inhibitors of the anti-apoptotic protein A1, read as caspase activation. 330,000 tested, 0.066% active. MEF A1-2A-BIM cells, Caspase-Glo 3/7 luminescence, 3 h; percent of clofoctol response, vehicle zero. AID 2462. caspase activation, % (concentration not given with the values);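 active means over half of replicate activation scores above 10%, or exactly half above 10 with the replicate mean above 10; inconclusive means replicate mean below 10 yet half the replicates above 10; inactive means over half of replicates below 10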
TAG inh = inhibitors of triacylglycerol accumulation; H9c2 cells, Nile Red lipid (TAG) fluorescence; cells loaded with 200 µM oleic acid; inhibition, % at 12.5 µM; 230,000 tested, 0.66% active; AID 651582;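 active means pattern-corrected inhibition of lipid staining of at least 50% with the nuclear-stain viability signal not falling by more than 50%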;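 further: 0% = DMSO wells and 100% = triacsin C control wells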
TAG conf = confirmation of triacylglycerol accumulation inhibitors; 990 tested, 71% active; shares compounds with TAG inh; H9c2 lipid accumulation, Nile Red fluorescence; cells loaded with 200 µM oleic acid; inhibition, % at 12.5 µM;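 active means mean inhibition across replicates of 40% or more; inactive means mean inhibition below 40%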;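 further: plate controls were DMSO only wells for no effect and Triacsin C treated wells for full effect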
Numbers without * were called inactive; i = inactive; ? = inconclusive; nt = not tested or not shown.

SMILES	HSV augment	GC-B act	GC-A act	Efflux pump inh	Bfl-1 A1 inh	TAG inh	TAG conf
CCOc1ccc2nc(NC(=O)C3CCCN(S(=O)(=O)c4c(C)noc4C)C3)sc2c1 (centres undefined)	i	-10	-1	0	-2	57*	75*
CCN(CC)C(=O)CC[C@@H]1CC[C@]2(CCCN(Cc3ccccn3)C2)O1	nt	2	3	nt	nt	nt	nt
CN1CCCN(S(=O)(=O)c2ccc3c(c2)CCC(=O)N3)CC1	nt	-1	4	nt	nt	nt	nt
O=c1cc(N2CCN(c3cccc(C(F)(F)F)c3)CC2)[nH]c(=O)n1-c1ccccc1	nt	-8	2	nt	nt	nt	nt
CCC12CN(C(=O)c3ccc([N+](=O)[O-])cc3)CC(CC)(CN(C(=O)c3ccc([N+](=O)[O-])cc3)C1)C2=O	i	-3	0	0	0	-12	nt
COc1ccc(NC(=O)NCCC2=CCCCC2)cc1	i	2	0	0	-4	-4	nt
COC(=O)[C@]12C[C@H](CC(=O)NCc3ccccc3)C(=O)N(CCC3=CCCCC3)C1=C[C@H](C1CCCC1)O[C@@H]2C	nt	-3	0	nt	nt	nt	nt
O=C(COC(=O)c1cc([N+](=O)[O-])ccc1N1CCOCC1)Nc1ccc(Cl)cn1	nt	-2	-1	0	1	51*	40
Nc1ccc(C(=O)N2CCCC2)cc1	i	3	1	0	0	6	nt
C[C@H](CO)N1C[C@H](C)[C@@H](CN(C)Cc2ccc(-c3ccccc3)cc2)Oc2c(NC(=O)Cc3ccccc3)cccc2C1=O	nt	nt	nt	1	0	50*	59*
C[C@H](O)C#Cc1ccc2c(c1)O[C@@H](CN(C)Cc1ccc(-c3ccccc3)cc1)[C@H](C)CN([C@@H](C)CO)S2(=O)=O	nt	3	-4	nt	nt	64*	66*
Cc1cc2c(cc1C)CSC(c1ccccc1O)SC2	i	4	-2	0	-1	54*	23
C#CCOCCOCCOCCNc1nc(N2CCN(C(=O)[C@H]([C@@H](C)O)n3cc(CCCCN)nn3)CC2)nc(N2CCN(C(=O)[C@H](C)n3cc(CCC(=O)O)nn3)CC2)n1	nt	6	5	nt	nt	7	nt
CCOc1ccc(CCNC(=O)CCc2nc(-c3ccc(C)cc3)no2)cc1OCC	i	1	-1	0	0	63*	45*
CCOC(=O)[C@@]12CCC3=C1N(CCC3)C(=O)[C@H](CC(=O)NCCC(C)C)C2	nt	5	3	nt	nt	nt	nt
COc1ccc(-c2cc(C(=O)Nc3cc(OC)cc(C(=O)Nc4cccc(C(F)(F)F)c4)c3)[nH]n2)cc1	i	-2	0	0	0	84*	77*
CC1(C(=O)Nc2ccc3c(c2)OCO3)Cc2c(-c3cccc(C(N)=O)c3)ccnc2O1 (centres undefined)	nt	-2	-6	nt	nt	59*	69*
Cc1c(C(=O)OCC(C)C)[nH]c2c1C(=O)CC(c1cccs1)C2 (centres undefined)	i	-15	-2	0	0	64*	50*
CCN(CC)CCn1c2c(c(SCC(=O)Nc3ccc(C)c(F)c3)nc1=O)CCCC2	nt	-2	1	0	0	53*	19
O=C(NC(c1ccc(F)cc1)c1ccc2ccccc2n1)C1CCN(CCOc2ccc(Cl)cc2)CC1 (centres undefined)	nt	-6	-4	nt	nt	-7	nt
CCOC(=O)[C@H]1[C@H]2COc3ccc(Cl)cc3[C@@H]2N2C(=O)c3cc(Br)ccc3NC(=O)[C@@]12C	nt	-21	-9	nt	0	13	nt
CC(C)(C)OC(=O)N(CCc1ccccc1)Cc1ccc(OCc2cccc(NC(=O)/C=C/c3ccccc3)c2)cc1	nt	3	0	nt	nt	51*	65*
CCN(CC)c1ccc(C=NNC(=O)c2cc(-c3ccc(C)c(C)c3)n[nH]2)c(O)c1	nt	5	3	nt	nt	nt	nt
Cc1cc(NC(=O)Nc2ccc(Cl)c(Cl)c2)no1	nt	-2	3	0	0	-17	nt
CN1CCN(c2ccc([N+](=O)[O-])cc2C(=O)c2ccc(Cl)cc2)CC1	i	1	-7	0	0	54*	49*
CN1CCN(C(=O)c2cccc(-c3cc(O)c4ncccc4c3)c2)CC1	nt	0	2	0	1	nt	nt
Cc1cc(NS(=O)(=O)c2ccc(NC(=O)Cc3ccc(Cl)c(Cl)c3)cc2)on1	nt	0	0	nt	nt	nt	nt
Cc1ccccc1CNC(=O)C1CCC(CNS(=O)(=O)c2cccc3cccnc23)CC1 (centres undefined)	nt	1	0	nt	nt	nt	nt
